Measured values: PubChem BioAssay (Tox21)
Where “and” joins values, the source holds several entries; their conditions need not be identical. Equal entries are not always repeated. Inconclusive results are not listed. A call without a number means that no potency is given here. A structure can be active in one record and inactive in another. Calls of active or inactive are those of the source. Unless noted, calls come from the whole dose curve; as a rule, active = well fitted curve in the direction sought with a large enough effect in the repeat runs; inconclusive = weak or mixed curves; inactive = no such curve, though single readings can be large; an effect the other way counts as inactive or inconclusive.

Assays:
[1] = qHTS assay to identify small molecule agonists of the estrogen receptor alpha (ER-alpha) signaling pathway in the presence of an antagonist - cell viability counter screen (AID 1259386);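 note: cells exposed to compounds for 22 h at 37 °C before the viability read; nearly all actives have a fitted effect of over 30% in size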; note: potency is the fitted concentration of half-maximal effect
In short: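 Using estrogen-depleted VM7Luc4E2 cells, the 15-concentration compound series was applied together with 10.0nM ICI-182,780 and incubated 22hr at 37C/5% CO2. Cell viability was then scored by CellTiter-Fluor.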

[2] = biological target: Progesterone receptor (Homo sapiens) (UniProt P06401); assay: qHTS assay to identify small molecule agonists of the progesterone receptor (PR) signaling pathway (AID 1346784; calls by dose curve; note: nearly all actives have a fitted effect of over 30% in size)
Progesterone receptor (Homo sapiens), sequence (P06401 whole entry, looked up): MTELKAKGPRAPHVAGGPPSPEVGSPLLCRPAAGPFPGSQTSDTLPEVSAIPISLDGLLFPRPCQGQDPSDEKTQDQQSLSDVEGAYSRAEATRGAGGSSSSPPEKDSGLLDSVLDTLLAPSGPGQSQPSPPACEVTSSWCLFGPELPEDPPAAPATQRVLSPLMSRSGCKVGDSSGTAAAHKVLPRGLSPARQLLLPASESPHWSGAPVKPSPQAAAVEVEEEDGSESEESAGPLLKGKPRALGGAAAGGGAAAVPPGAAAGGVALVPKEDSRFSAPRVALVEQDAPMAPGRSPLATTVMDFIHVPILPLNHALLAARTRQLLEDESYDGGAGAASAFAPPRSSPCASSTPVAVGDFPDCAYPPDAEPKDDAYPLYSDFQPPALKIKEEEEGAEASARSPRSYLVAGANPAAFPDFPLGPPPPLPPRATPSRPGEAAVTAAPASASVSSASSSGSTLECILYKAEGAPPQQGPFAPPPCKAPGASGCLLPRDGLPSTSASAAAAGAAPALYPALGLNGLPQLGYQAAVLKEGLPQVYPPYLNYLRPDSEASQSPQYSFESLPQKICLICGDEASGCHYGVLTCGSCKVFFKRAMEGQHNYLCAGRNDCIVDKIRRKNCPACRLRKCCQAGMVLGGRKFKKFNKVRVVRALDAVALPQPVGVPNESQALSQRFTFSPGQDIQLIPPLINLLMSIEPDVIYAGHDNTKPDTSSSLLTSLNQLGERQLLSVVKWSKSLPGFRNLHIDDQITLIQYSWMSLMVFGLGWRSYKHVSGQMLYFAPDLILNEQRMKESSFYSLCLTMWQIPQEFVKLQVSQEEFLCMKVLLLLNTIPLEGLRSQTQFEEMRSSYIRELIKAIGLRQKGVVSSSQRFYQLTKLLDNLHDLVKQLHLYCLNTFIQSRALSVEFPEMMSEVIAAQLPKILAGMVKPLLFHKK
In short: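 Agonist qHTS: compounds pinned onto 3,000 PR-UAS-bla HEK 293T cells per well in charcoal-stripped serum medium, 16hr at 37C, then beta-lactamase activity measured by LiveBLAzer FRET fluorescence after 2 hours at room temperature.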

[3] = qHTS assay to identify small molecule antagonists of the progesterone receptor (PR) signaling pathway - cell viability counter screen (AID 1346798); note: nearly all actives have a fitted effect of over 50% in size; note: potency is the fitted concentration of half-maximal effect
In short: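 Cytotoxicity read as CellTiter-Glo luminescence (30 min, room temperature) in the same wells as the beta-lactamase readout. HEK293T PR-UAS-bla cells in charcoal-stripped 2% FBS received compound and R5020, then 16 h at 37C, 5% CO2.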

[4] = qHTS assay to identify small molecule agonists of the progesterone receptor (PR) signaling pathway - cell viability counter screen (AID 1346799; calls by dose curve; note: nearly all actives have a fitted effect of over 45% in size; note: potency is the fitted concentration of half-maximal effect)
In short: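 Cytotoxicity measured by CellTiter-Glo luminescence (30 min, RT) in the same wells as the PR beta-lactamase agonist read. Those HEK293T cells had 16 h compound treatment at 37 C in 2% charcoal-stripped FBS medium.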

[5] = qHTS assay to identify small molecule antagonists of the TGF-beta/Smad signaling pathway - cell viability counter screen (AID 1346824); note: nearly all actives have a fitted effect of over 50% in size; note: potency is the fitted concentration of half-maximal effect
In short: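 Cytotoxicity counter-screen run in the same wells as the beta-lactamase Smad reporter read: CellTiter-Glo luminescence after 30 min at room temperature. HEK 293T SBE-bla cells had 5 hr compound exposure at 37 C with TGF-beta1 (0.25 ng/mL stock).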

[6] = qHTS assay to identify small molecule agonists of the TGF-beta/Smad signaling pathway - cell viability counter screen (AID 1346829); note: nearly all actives have a fitted effect of over 45% in size; note: potency is the fitted concentration of half-maximal effect
In short: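 Here the cytotoxicity of library compounds is measured in SBE-bla HEK 293T cells treated for 5 hr, using CellTiter-Glo added to wells already read for the beta-lactamase reporter.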

[7] = qHTS assay to identify small molecule agonists of the TGF-beta/Smad signaling pathway (AID 1346859; active = well fitted activation curve with a large enough effect in the signal ratio in the repeat runs, not every such curve was filed as active; the % refers to the signal ratio; note: series mostly up to about 77 µM)
In short: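 Fluorescence (ex 405 nm; em 460 and 530 nm) was read 2 h after LiveBLAzer FRET substrate at RT. The preceding compound treatment of overnight-plated SBE-bla HEK293T cells lasted 5 h at 37 C.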

[8] = biological target: Thyrotropin-releasing hormone receptor (Homo sapiens) (UniProt P34981); assay: qHTS assay to identify small molecule antagonists of the thyrotropin-releasing hormone receptor (TRHR) signaling pathway (AID 1346877; active = well fitted inhibition curve with a large enough effect in the repeat runs, not every such curve was filed as active; note: series mostly up to about 51 µM)
Thyrotropin-releasing hormone receptor (Homo sapiens), sequence (P34981 whole entry, looked up): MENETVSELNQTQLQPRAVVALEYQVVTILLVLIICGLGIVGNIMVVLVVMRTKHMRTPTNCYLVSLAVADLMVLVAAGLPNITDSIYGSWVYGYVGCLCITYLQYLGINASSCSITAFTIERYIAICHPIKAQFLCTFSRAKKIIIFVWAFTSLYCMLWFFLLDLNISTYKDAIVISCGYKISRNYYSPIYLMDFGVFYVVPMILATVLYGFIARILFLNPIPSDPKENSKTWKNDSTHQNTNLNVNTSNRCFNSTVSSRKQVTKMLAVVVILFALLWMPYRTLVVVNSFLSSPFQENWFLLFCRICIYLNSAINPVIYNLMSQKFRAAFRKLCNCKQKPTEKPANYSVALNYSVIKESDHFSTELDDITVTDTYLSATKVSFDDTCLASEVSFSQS
In short: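 Calcium signal in dye-loaded TRHR/HEK293 cells; compounds added 5 min before TRH (1 nM final); fluorescence monitored 3 min at 1 s steps.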

[9] = biological target: Thyrotropin-releasing hormone receptor (Homo sapiens) (UniProt P34981); assay: qHTS assay to identify small molecule agonists of the thyrotropin-releasing hormone receptor (TRHR) signaling pathway (AID 1346891; calls by dose curve; note: series mostly up to about 58 µM)
In short: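 Agonist-mode intracellular calcium readout: kinetic fluorescence over 3 min at 1 s intervals after compound addition to TRHR-HEK293 cells (18 h seeded, 2 h dye-loaded at 37 C). Fifteen concentrations, triplicates.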

[10] = biological target: Progesterone receptor (Homo sapiens) (UniProt P06401); assay: qHTS assay to identify small molecule antagonists of the progesterone receptor (PR) signaling pathway (AID 1346795; active = well fitted inhibition curve with a large enough effect in the signal ratio in the repeat runs, not every such curve was filed as active; the % refers to the signal ratio; note: potency is the fitted concentration of half-maximal effect)
In short: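 Antagonist mode with agonist R5020 at 1 nM final and 16 hr incubation at 37C. Reporter was beta-lactamase driven by UAS in HEK293T (PR-UAS-bla), 2% charcoal-stripped serum; signal from LiveBLAzer FRET substrate, 2 hr at room temperature.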

Row | Structure (SMILES) | Potency [1] | Potency [2] | Potency [3] | Potency [4] | Potency [5] | Potency [6] | Potency [7] | Potency [8] | Potency [9] | Potency [10] | activity, negative = inhibition [8] | activation [9]
1 | O=C(c1ccc(F)cc1)C1CCN(CCn2c(=O)[nH]c3ccccc3c2=O)CC1 | inactive | inactive | inactive | inactive | inactive | inactive |  |  |  |  |  | 
2 | NNc1nc(-c2ccc([N+](=O)[O-])cc2)cs1 | 24.3 µM (active) | inactive | inactive |  | inactive |  | inactive | inactive | inactive |  |  | 
3 | CCC(CN)=C(c1ccccc1)c1ccccc1 | inactive | inactive |  | inactive | inactive | inactive | inactive | inactive | inactive |  |  | 
4 | O=[N+]([O-])c1cc(Cl)c(Cl)c(Cl)c1Cl | inactive | inactive | inactive | inactive | inactive | inactive |  | inactive | inactive |  |  | 
5 | N#CC1(c2ccc(F)cc2)CCC(=O)CC1 | inactive | inactive |  | inactive | inactive | inactive | inactive | inactive | inactive |  |  | 
6 | C=C(C)C(=O)OCC[N+](C)(C)C | inactive | inactive |  | inactive | inactive | inactive | inactive |  |  |  |  | 
7 | CCCN(CCC)C(=O)C(CCC(=O)OCCCN1CCN(CCOC(=O)Cc2c(C)n(C(=O)c3ccc(Cl)cc3)c3ccc(OC)cc23)CC1)NC(=O)c1ccccc1 (configuration not stated) | 21.1 µM (active) | inactive | inactive | inactive | inactive | inactive |  |  |  |  |  | 
8 | Cc1c(C)c2c(c(C)c1OC(=O)CCC(=O)O)CC[C@@](C)(CCC[C@H](C)CCC[C@H](C)CCCC(C)C)O2 | inactive | inactive |  |  | inactive |  |  | inactive | inactive | inactive |  | 
9 | CSc1ccc(/C=C2/C(C)=C(CC(=O)O)c3cc(F)ccc32)cc1 | inactive | inactive | inactive | inactive | inactive | inactive |  | inactive | inactive |  |  | 
10 | COCCCC/C(=N\OCCN)c1ccc(C(F)(F)F)cc1 | inactive | inactive |  |  | inactive | inactive | inactive |  |  |  |  | 
11 | O=c1[nH]cnc2nc[nH]c12 | inactive | inactive | inactive | inactive | inactive | inactive | inactive | inactive | inactive |  |  | 
12 | CCCCCCC[N+](CC)(CC)CCCCc1ccc(Cl)cc1 | 26.6 µM (active) | inactive |  |  | inactive | inactive |  | inactive | inactive | inactive |  | 
13 | O=c1c(-c2ccccc2)c1-c1ccccc1 | inactive | inactive |  | inactive | inactive | inactive | inactive | inactive | inactive |  |  | 
14 | C[C@@H](NCCCc1cccc(C(F)(F)F)c1)c1cccc2ccccc12 | inactive | inactive | 26.6 µM (active) | 23.7 µM (active) |  |  |  | inactive | inactive |  |  | 
15 | Fc1ccc(C(c2ccc(F)cc2)N2CCN(C/C=C/c3ccccc3)CC2)cc1 | inactive |  |  |  |  |  | inactive |  |  | 23.7 µM (active) |  | 
16 | OCc1c[nH]c2ccccc12 | inactive |  |  |  | inactive |  |  | inactive | inactive | 25.8 µM (active) |  | 
17 | Oc1cc2ccccc2c2ccccc12 | 13.7 µM (active) |  | 6.86 µM (active) | 12.2 µM (active) | 11 µM (active) | 5.49 µM (active) |  | inactive | inactive | 6.11 µM (active) |  | 
18 | CCN1/C(=C/C=C/c2sc3ccccc3[n+]2CC)Sc2ccccc21 | 6.51 µM (active) |  |  |  |  | 4.65 µM (active) |  |  |  | 11.6 µM (active) | -4.16% [at 10.5 µM] (inactive) | -0.259% [at 11.8 µM] (inactive)
19 | CCCCCCOC(=O)c1ccc(O)cc1 | inactive |  | inactive | inactive | inactive | inactive | inactive | inactive | inactive | 38.6 µM (active) and 21.7 µM (active) |  | 
20 | Cc1cc(CCN2CCN(c3nsc4ccccc34)CC2)cc2c1NC(=O)CC2(C)C | 48.6 µM (active) |  | 30.6 µM (active) | 27.3 µM (active) | 54.9 µM (active) |  |  |  |  | 19.3 µM (active) |  | 
21 | Cc1cc(O)c2ccccc2c1O | 29.8 µM (active) |  |  |  | 19 µM (active) | 23.9 µM (active) |  | inactive | inactive | 23.7 µM (active) |  | 
22 | Nc1ccccc1O | 67.7 µM (active) | inactive |  |  | inactive | inactive | inactive | inactive | inactive |  |  | 
23 | CCCCCCCCCCCC(=O)NCCCN(C)C | inactive |  | 54.5 µM (active) | 30.6 µM (active) | 49 µM (active) |  | inactive | inactive | inactive | 61.1 µM (active) |  | 
24 | C[C@H](CCC(=O)O)[C@H]1CC[C@H]2[C@@H]3CC[C@@H]4C[C@H](O)CC[C@]4(C)[C@H]3CC[C@]12C | inactive |  | 24.2 µM (active) and 61.1 µM (active) | 30.5 µM (active) and 38.6 µM (active) |  | inactive |  |  |  | 19.3 µM (active) and 48.6 µM (active) |  | 
25 | CC1(C)CCC(C)(C)c2cc(C(=O)Nc3ccc(C(=O)O)cc3)ccc21 | inactive | inactive |  |  | inactive | inactive |  | inactive | inactive |  |  | 
26 | COC(=O)C1=C(C)NC(C)=C(C(=O)OCC(C)C)C1c1ccccc1[N+](=O)[O-] (configuration not stated) | 54.5 µM (active) and inactive |  |  |  | inactive | inactive | inactive | inactive | inactive | 10.6 µM (active) |  | 
